Each structure is given as a SMILES string. Results filed as inconclusive are left out. Activity calls are given as the source filed them.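 How the source made its calls, unless noted: active means normalized viability below 100% at a tested concentration; inactive means the rest.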

The nature of test [1]: growth inhibition of DIPG glioma cells, dose response, cell-based, SU-DIPG-XVII, MIPE5.0, CellTiter-Glo, qHTS (AID 1347060; cut-off not given, nearly all actives have AC50 up to about 26 µM;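 on AC50: cells exposed to compound for 48 hours before viability readout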). The settings on record: SU-DIPG-XVII viability, CellTiter-Glo ATP luminescence.
Test [2] is described as follows: growth inhibition of DIPG glioma cells, dose response, cell-based, SU-DIPG-XIII, MIPE4.0, CellTiter-Glo, qHTS (AID 1347061; cut-off not given, nearly all actives have AC50 up to about 37 µM;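 further: cells exposed to compound for 48 hours before readout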). The settings on record: SU-DIPG-XIII viability, CellTiter-Glo ATP luminescence. (Cellular ATP, detected with luciferase, serves as a proxy for viable cell number.)
Test [3] can be described thus: growth inhibition of DIPG glioma cells, dose response, cell-based, JHH-DIPG-1, MIPE4.0, CellTiter-Glo, qHTS (AID 1347062; cut-off not given, nearly all actives have AC50 up to about 27 µM;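 on AC50: cells exposed to compound for two days before readout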). The following applies: JHH-DIPG-1 viability, CellTiter-Glo ATP luminescence.
A short description of test [4]: growth inhibition of DIPG glioma cells, dose response, cell-based, SU-DIPG-XIII, MIPE5.0, CellTiter-Glo, qHTS (AID 1347064; cut-off not given, nearly all actives have AC50 up to about 23 µM;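 on AC50: cells exposed to compound for 48 hours before the viability read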). The settings on record: SU-DIPG-XIII viability, CellTiter-Glo ATP luminescence.
Test [5] is described as follows: viability loss in pontine glioma line – cell-based, SU-DIPG-XXV, MIPE5.0, CellTiter-Glo, qHTS, dose response (AID 1347065; cut-off not given, nearly all actives have AC50 up to about 26 µM;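 further: cells exposed to compound for 48 hours before ATP readout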). The settings on record: CellTiter-Glo ATP luminescence.
Test [6] is described as follows: SU-DIPG-VI glioma cell viability, MIPE4.0 library, CellTiter-Glo luminescence, qHTS (AID 1347066; cut-off not given, nearly all actives have AC50 up to about 30 µM;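 further: cells exposed to compound for 48 hours before readout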). The settings on record: CellTiter-Glo ATP luminescence.
Test [7] is described as follows: JHH-DIPG-1 glioma cell viability, MIPE5.0 library, CellTiter-Glo luminescence, qHTS (AID 1347067; cut-off not given, nearly all actives have AC50 up to about 26 µM;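 further: cells exposed to compound for 48 hours before readout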). The settings on record: JHH-DIPG-1 glioma viability, CellTiter-Glo ATP luminescence.
Test [8] is described as follows: SU-DIPG-XXV glioma cell viability, MIPE5.0 library, qHTS (AID 1347068; cut-off not given, nearly all actives have IC50 up to about 30 µM;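 on IC50: cells exposed to compound for 48 hours before viability readout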). On the technique in general: qHTS replaces the single test concentration by a dilution series.
Test [9] is described as follows: sensitizers of A549 cells to miR-34 induction, primary screen, imaging, A549 dox-inducible miR-34, nuclei and caspase counts (AID 1347080;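 active means compounds whose cell count with miR-34 switched on is under 0.7 times the count with it off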). The following applies: A549 miR-34 inducible, Hoechst nuclei count, 48 h.
A short description of test [10]: survival rescue of mitochondrial mutant cells in low glucose, primary screen, MELAS cybrids, Rieske KO mouse fibroblasts, CellTiter-Glo (AID 1508586;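 active means mean z-score across replicates of 1.96 or higher in either the MELAS or the Rieske mutant cell line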;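 further: z relative to plate mean and SD of compound and empty wells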).
Test [11] is described as follows: ovarian cancer cell viability with rucaparib, profiling panel, oncology-focused library, rucaparib conditional (AID 1508598). The following applies: patient-derived ovarian cancer cells, CellTiter-Glo viability, 144 h, stronger effect = lower value.
Test [12] in a line: growth inhibition of DIPG glioma cells, dose response, cell-based, SU-DIPG-IV, MIPE4.0, CellTiter-Glo, qHTS (AID 1347063; cut-off not given, nearly all actives have AC50 up to about 30 µM;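 further: compound exposure lasted 48 hours before the viability readout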). The settings on record: SU-DIPG-IV viability, CellTiter-Glo ATP luminescence.
Test [13] in a line: modifiers of HSF1 nuclear foci, imaging, Selleck Cancer Library (AID 1347162; in the data active means plate-normalised HSF1 focus index below about 0.46). The following applies: human cells, at 10 µM; SSMD: measured here: HSF1 foci SSMD mean; cell count: measured here: cell number; plate-normalised HSF1 focus index: stronger effect = lower value.

For orientation: AC50 means the midpoint of the concentration-response curve, whichever way the signal moves. Broadly, the IC50 is the midpoint of a concentration-inhibition curve. The term viability denotes a read-out of living cells in per cent, often relative to untreated cells. In the case of `COc1cc2c(Oc3ccc4[nH]c(C)cc4c3F)ncnc2cc1OCCCN1CCCC1`, the AC50 in test [1] was 1.86 µM (active); in [2], 6.62 µM (active); in test [3], 20.9 µM (active); in test [4] it was 2.35 µM (active); in [5], 2.09 µM (active); in test [6], 23.5 µM (active). The AC50 in [7] was 11.8 µM (active). Besides, in test [8], the IC50 was 16.6 µM (active). Moreover, the fold change is 0.973 (inactive) in [9] (stronger effect = lower value, cell number ratio, induced over uninduced) and 1.09 in [9] (measured here: relative caspase fold change +Dox/-Dox). The cell count in test [9] (measured here: total cells with miR-34 induction, stronger effect = lower value) was found to be 3660; in [9] (measured here: total cells without miR-34 induction) it was 3760. The z-score in test [10] (MELAS cybrid survival, CellTiter-Glo 48 h, stronger effect = higher value) is -0.469 (inactive); in test [10] (Rieske KO mouse fibroblast survival, CellTiter-Glo 72 h) it was -0.313. Also, the viability was 123% (inactive) in test [11] (at 0.000305 µM, OCI-C5x cells, with rucaparib 10 µM, 100% = cells with rucaparib alone); 103% (inactive) in test [11] (at 0.000305 µM, OCI-C5x cells, without rucaparib); 96.3% (active) in test [11] (at 0.000305 µM, OCI-P5x cells, with rucaparib 20 µM, 100% = cells with rucaparib alone); 88.7% (active) in [11] (at 0.000305 µM, OCI-P5x cells, without rucaparib); 114% (inactive) in test [11] (at 0.00122 µM, OCI-C5x cells, with rucaparib 10 µM, 100% = cells with rucaparib alone); 112% (inactive) in test [11] (at 0.00122 µM, OCI-C5x cells, without rucaparib). Further, the viability is 105% (inactive) in [11] (at 0.00122 µM, OCI-P5x cells, with rucaparib 20 µM, 100% = cells with rucaparib alone); 94% (active) in test [11] (at 0.00122 µM, OCI-P5x cells, without rucaparib); 107% (inactive) in test [11] (at 0.00488 µM, OCI-C5x cells, with rucaparib 10 µM, 100% = cells with rucaparib alone); 99.8% (active) in test [11] (at 0.00488 µM, OCI-C5x cells, without rucaparib); 97.5% (active) in [11] (at 0.00488 µM, OCI-P5x cells, with rucaparib 20 µM, 100% = cells with rucaparib alone); 91.6% (active) in [11] (at 0.00488 µM, OCI-P5x cells, without rucaparib). The viability is 123% (inactive) in test [11] (at 0.0195 µM, OCI-C5x cells, with rucaparib 10 µM, 100% = cells with rucaparib alone); 96.3% (active) in test [11] (at 0.0195 µM, OCI-C5x cells, without rucaparib); 97.8% (active) in [11] (at 0.0195 µM, OCI-P5x cells, with rucaparib 20 µM, 100% = cells with rucaparib alone); 93.1% (active) in [11] (at 0.0195 µM, OCI-P5x cells, without rucaparib); 126% (inactive) in [11] (at 0.0781 µM, OCI-C5x cells, with rucaparib 10 µM, 100% = cells with rucaparib alone); 101% (inactive) in test [11] (at 0.0781 µM, OCI-C5x cells, without rucaparib). Besides, the viability was 81.8% (active) in test [11] (at 0.0781 µM, OCI-P5x cells, with rucaparib 20 µM, 100% = cells with rucaparib alone); 92% (active) in [11] (at 0.0781 µM, OCI-P5x cells, without rucaparib); 116% (inactive) in test [11] (at 0.313 µM, OCI-C5x cells, with rucaparib 10 µM, 100% = cells with rucaparib alone); 98.1% (active) in test [11] (at 0.313 µM, OCI-C5x cells, without rucaparib); 91.9% (active) in test [11] (at 0.313 µM, OCI-P5x cells, with rucaparib 20 µM, 100% = cells with rucaparib alone); 94.6% (active) in test [11] (at 0.313 µM, OCI-P5x cells, without rucaparib). Besides, the viability in [11] (at 1.25 µM, OCI-C5x cells, with rucaparib 10 µM, 100% = cells with rucaparib alone) was 123% (inactive); in [11] (at 1.25 µM, OCI-C5x cells, without rucaparib) it was 107% (inactive); in test [11] (at 1.25 µM, OCI-P5x cells, with rucaparib 20 µM, 100% = cells with rucaparib alone) it was 110% (inactive); in test [11] (at 1.25 µM, OCI-P5x cells, without rucaparib), 86.9% (active); in test [11] (at 5 µM, OCI-C5x cells, with rucaparib 10 µM, 100% = cells with rucaparib alone) it was 131% (inactive); in test [11] (at 5 µM, OCI-C5x cells, without rucaparib), 115% (inactive). For the same compound, the viability in [11] (at 5 µM, OCI-P5x cells, with rucaparib 20 µM, 100% = cells with rucaparib alone) was 76.9% (active); in [11] (at 5 µM, OCI-P5x cells, without rucaparib) it was 82.8% (active).
Turning to `CC(C)(O)CCc1ccc(OCc2cc(-c3cccc(OC(F)F)c3)c3ncccc3c2)cc1`, the AC50 in test [1] and in test [7] was 23.5 µM (active) in each case. The result in test [2], in test [3], in test [12] and in test [6] was inactive.
For the compound `O=C(O)c1ccc(O)c2ncc(N3CCOCC3)cc12`, the call in test [1], in test [3] and in [8] was inactive. For the same compound, the AC50 in [2] was 26.4 µM (active); in [12], 23.5 µM (active); in test [6] it was 26.4 µM (active); in test [7] it was 23.5 µM (active).
Take `COc1ccccc1-c1cccc(-c2c(O)c3cc(C#N)c(Cl)cc3[nH]c2=O)c1`: the compound was called inactive in test [1], in [2], in test [3], in test [4], in test [5] and in test [6]. Further, the call in [7] and in [8] was inactive.
Turning to `CCCCC(F)(F)[C@@]1(O)CC[C@H]2[C@@H](CC(=O)[C@@H]2CCCCCCC(=O)O)O1`, the call in [1], in [2], in test [3], in test [4], in test [5] and in [6] was inactive. For the same compound, the compound was called inactive in [7] and in test [8].
With `C[C@]12CC[C@H](O)CC1=CC[C@@H]1[C@@H]2CC[C@]2(C)C(c3cccnc3)=CC[C@@H]12`, the result in test [1], in test [2], in test [3], in [4], in test [5] and in test [6] was inactive. Also, the outcome in [7] was inactive. The SSMD in [13] worked out at 1.68. Further, the cell count in test [13] was 7310. Further, the plate-normalised HSF1 focus index in [13] was 1.06 (inactive).
On to `CN(C)CC(C)(C)CNc1nn2c(-c3ccccc3)nnc2cc1C1CCC1`, for which the compound was called inactive in test [1], in test [2], in test [4], in [5], in test [6] and in test [7]. The result in [8] was inactive. In addition, the AC50 in test [3] was 16.6 µM (active).

(Values after PubChem BioAssay.)
